Our source for the inhibition values is PubChem BioAssay.

The assay is described as follows: NFkB reporter suppression in cystic fibrosis bronchial cells – cell-based, uHTS hits, panel, cytotoxicity readout, dose response (AID 624344). To be noted: CF bronchial epithelial cells, PAF-induced NFkB reporter inhibition, with PAF, run 1; at 79 µM (top of the series) unless noted.
As usually defined, the inhibition is the relative decrease from the control value, in per cent. As for `Cc1ccnc(NC(=O)CSc2cc(=O)n(C)c3ccccc23)c1`, the inhibition was determined as 103%.

With `COC(=O)c1c(C)n(-c2ccc(OC)cc2)c2ccc(O)cc12`, the inhibition was 103%.

Consider `C[C@@H]1CN([C@H](C)CO)C(=O)c2cc(NC(=O)Nc3ccc(C(F)(F)F)cc3)ccc2O[C@H]1CN(C)S(=O)(=O)c1ccccc1`, for which the inhibition was 92%.

`Cc1ccc(S(=O)(=O)N2[C@@H](c3ccc(C(C)(C)C)cc3)C(C(=O)O)=CC[C@H]2c2ccc(C(C)C)cc2)cc1`: the inhibition stood at 65%.

As for `CN(Cc1ccco1)c1ncnc2ccc(-c3ccoc3)cc12`, the inhibition was found to be 114%.

Turning to `CN(C)c1ccc(Nc2ncnc3ccc(Br)cc23)cc1`, the inhibition was found to be 104%.

For the molecule `Cc1ccc(CNc2ncnc3ccc(-c4ccc(CO)o4)cc23)o1`, the inhibition was found to be 101%.

As to `COc1ccc(-c2csc(/C(C#N)=C\c3ccc(O)c([N+](=O)[O-])c3)n2)cc1OC`, the inhibition amounted to 97.7%.

`Cc1ccc(NC(=O)c2nc[nH]c2C(=O)NCCCNC(=O)c2[nH]cnc2C(=O)Nc2ccc(C)cc2)cc1`: the inhibition amounted to 108%.

In the case of `Cc1ccc(C(C(=O)NCc2ccccc2)N(Cc2cccs2)C(=O)c2ccc3c(c2)OCCO3)cc1` (stereo unspecified), the inhibition was 106%.

On to `CC(=O)Oc1c(Br)cc(N(C(C)=O)S(=O)(=O)c2ccccc2)c2ccccc12`, for which the inhibition was 72.3%.

For `C/C(=N\Nc1cc(N2CCOCC2)ncn1)c1cccc([N+](=O)[O-])c1`, the inhibition was determined as 115%.

Consider `Cc1cccc(N=c2oc3cc(O)ccc3cc2C(N)=O)c1`, for which the inhibition came out at 87.7%.

Regarding `CC(=O)OCCN1c2ccccc2Sc2cnccc21`, the inhibition stood at 105%.

As to `CC(=O)OCCCNc1cc(Sc2ccc(Cl)cc2)c2nonc2c1[N+](=O)[O-]`, the inhibition turned out to be 100%.

As to `CC1CCN(CC(CS(=O)(=O)c2ccc([N+](=O)[O-])cc2)N2CCC(C)CC2)CC1` (stereo unspecified), the inhibition turned out to be 101%.
